ATXN viability: Viability Counterscreen for Primary qHTS for Inhibitors of ATXN expression; actives 0.49% (n = 400,000); S2 cells (HEK-293 line with an ATXN2-luciferase reporter) viability, CellTiter-Fluor protease fluorescence, 24 h; Potency, µM (top dose mostly 56.7 µM), most hits filed as cytotoxic; also: nearly all actives have a fitted effect of over 40% in size
RORg inh: qHTS for inhibitors of ROR gamma transcriptional activity; Nuclear receptor ROR-gamma (Mus musculus), P51450; Drosophila S2 Gal4-RORgamma UAS-luciferase reporter, 20 h; Potency, µM (series often up to 53.6 µM), for inactives: at the top dose activity change, negative = inhibition, hits mostly inhibitors; actives 5.4% (n = 310,000); also: % is scaled to controls: 0 for no effect and ±100 for the full control effect; nearly all actives have a fitted effect of over 60% in size
Target sequence (P51450 whole entry, looked up, the tested form may be a part): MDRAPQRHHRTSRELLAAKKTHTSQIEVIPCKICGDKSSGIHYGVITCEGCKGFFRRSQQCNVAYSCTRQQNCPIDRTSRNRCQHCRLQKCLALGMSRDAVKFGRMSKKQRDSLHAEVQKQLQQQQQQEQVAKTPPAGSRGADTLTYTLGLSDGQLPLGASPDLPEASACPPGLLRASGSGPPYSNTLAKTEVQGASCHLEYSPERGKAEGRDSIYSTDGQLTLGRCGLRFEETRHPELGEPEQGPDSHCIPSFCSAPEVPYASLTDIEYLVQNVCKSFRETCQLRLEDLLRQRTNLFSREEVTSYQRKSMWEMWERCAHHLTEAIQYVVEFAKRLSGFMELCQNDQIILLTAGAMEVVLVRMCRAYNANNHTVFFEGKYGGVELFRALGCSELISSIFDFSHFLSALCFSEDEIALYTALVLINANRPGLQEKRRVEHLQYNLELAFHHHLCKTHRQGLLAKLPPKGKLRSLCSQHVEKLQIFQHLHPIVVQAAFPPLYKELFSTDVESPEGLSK
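A Gal4/UAS one-hybrid system in insect cells: metallothionein-promoter Gal4–ROR gamma fusion plus Photinus luciferase reporter. Copper sulfate 700 uM final, 20 hr ambient incubation, luminescent detection after 10 min with reagent.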
Gal4-VP16 FLuc: VP16 counterscreen qHTS for inhibitors of ROR gamma transcriptional activity | Drosophila S2 Gal4-VP16 UAS-luciferase, luminescence, 20 h | Potency, µM (highest dose often 53.6 µM), without a hit: at the top dose activity, negative = inhibition, hits mostly inhibitors | actives 3.5% (n = 310,000);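 also: Gal4-VP16 expression switched on by copper sulfate through the metallothionein promoter; % is scaled to controls: 0 for no effect and ±100 for the full control effect; nearly all actives have a fitted effect of over 50% in size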
ATXN2 expr inh: Primary qHTS for Inhibitors of ATXN expression. HEK-293 ATXN2-luciferase reporter, luminescence, 24 h. Potency, µM (doses to about 57 µM), without a hit: at the top dose activity change, negative = inhibition, hits mostly inhibitors. AID 1745845, 2022. actives 0.72% (n = 360,000); also: % is scaled to controls: 0 for no effect and ±100 for the full control effect; nearly all actives have a fitted effect of over 55% in size
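ATXN2-luciferase reporter cells (luciferase flanked by upstream and downstream ATXN2 gene portions) were treated 24 h at 37 °C with compounds at up to 57 uM. SteadyGlo luminescence gave expression; GF-AFC fluorescence gave viability.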
TGFb inhibitor: qHTS for Inhibitors of TGF-b | Potency, µM (highest dose often 46.1 µM), without a hit: top-dose activity, negative = inhibition, most hits filed as inhibitors | actives 1.2% (n = 410,000) | HepG2 CAGA-GFP TGF-b/SMAD3 reporter, GFP fluorescence, 18 h; TGF-beta stimulated, 500 pg/mL final; also: % is scaled to controls: 0 for no effect and ±100 for the full control effect; nearly all actives have a fitted effect of over 65% in size
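First, reporter cells (HEPG2 CAGA-GFP) rested 2 h at 37 degrees C. Next, compounds were pinned in and TGF-beta added to 500 pg/mL final. After 18 h, GFP was imaged per cell and summed per well.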
HepG2 viability: qHTS for Inhibitors of TGF-b: Cytotox Counterscreen | AID 588856, 2011 | HepG2 CAGA-GFP viability, ATP luminescence, 18 h | actives 0.76% (n = 410,000) | Potency, µM (highest dose often 46.1 µM), for inactives: at the top dose activity change, negative = cytotoxicity, actives largely listed as cytotoxic
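CellTiter-Glo luminescence gave cytotoxicity after 18 hours at 37 degrees C. The cells were HepG2 CAGA-GFP in 1% FBS DMEM, stimulated with 500 pg/mL TGF-beta after compound addition. %Activity was normalised to no-cell wells (complete cell-killing) and DMSO (no toxicity), and curves were fitted and classified.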
* hit, by the source's call; i = inactive; ? = inconclusive; . = no result shown; ! = not confirmed by another sample; [ ] = remark or other dose. Shown are actives, neighbours in structure and some others; about 6.3% of the full set was active somewhere. Calls follow the shape of the dose curve; as a rule, active = well fitted curve in the direction sought with a large enough effect; inconclusive = small, poorly fitted or top-dose-only effect, or another doubt; inactive = no such curve, though single readings can be large; an effect the other way counts as inactive or inconclusive. Potency is read from the fitted curve at half-maximal effect.

SMILES	ATXN viability	RORg inh	Gal4-VP16 FLuc	ATXN2 expr inh	TGFb inhibitor	HepG2 viability
Cc1csc2c(N3CCN(C(=O)NC(C)(C)C)CC3)ncnc12	i	30.0%	-11.3%	0.0%	?	-20.7%
CC(NNC(=S)N1CCCCCC1)c1ccc2ccccc2n1 (configuration not stated)	.	.	.	8.91µM*	?	-14.5%
CCCCCCCCCC[n+]1cc(Br)cc(Br)c1	.	.	.	.	?	22.4µM*
Cc1cccc(-n2ncc3c(Nc4ccc(F)cc4)ncnc32)c1	i	-13.4%	11.2µM*	6.9%	-6.2%	-16.0%
Cc1ccc2c(c1)sc(=NC(=O)C1CC1)n2C	i	-26.4%	-7.1%	.	?	-28.7%
CC1CC(C)(C)NC(=S)N1CCC(=O)NCc1ccc(F)cc1 (configuration not stated)	i	?	3.5%	-15.5%	7.8%	5.0%
Cc1cccc(CN2C(=O)c3ccccc3Sc3ccc(C(=O)NCCCN4CCOCC4)cc32)c1	?	1.0%	-5.3%	-29.0%	11.2µM*!	11.2µM*!
NC(N)=NCC1COC2(CCCCC2)O1 (configuration not stated)	i	.	.	.	.	.
NS(=O)(=O)c1ccc(Sc2ccccn2)c([N+](=O)[O-])c1	i	1.7%	10.8%	-3.1%	0.0%	1.2%
Cc1ccc(-n2nnnc2-c2cnc(N3CCCC3)nc2C(F)(F)F)cc1	i	?	15.8µM*	60.8%	?	-11.5%
Cc1ccccc1Nc1ccc([N+](=O)[O-])cn1	i	-1.6%	10.3%	7.8%	?	-11.0%
C=CCn1c(-c2ccoc2C)n[nH]c1=S	i	?	?	2.8%	5.5%	-20.2%
O=C(N/N=C/c1c(O)ccc2ccccc12)c1cccc(C(F)(F)F)c1	.	3.16µM*	5.01µM*	2.99µM*	?	-34.1%
CC1(C(=O)Nc2ccc(F)c(Cl)c2)Cc2c(-c3ccccc3)ccnc2O1 (configuration not stated)	i	.	.	-6.4%	?	-16.3%
O=C(Nc1cccc(S(=O)(=O)N2CCCC2)c1)c1cc(=O)[nH]c2ccccc12	i	.	.	-0.4%	?	-63.1%
CCOCC	.	-5.0%	-7.3%	.	.	.
Cc1ccc(CN2CC(C(=O)Nc3ccc(S(=O)(=O)N4CCCCC4)cc3)CC2=O)cc1 (configuration not stated)	i	.	.	5.3%	-7.8%	2.5%
COc1ccc(C(=O)COC(=O)c2cc(-c3cccs3)nc3ccccc23)cc1	i	.	.	53.8%	0.6%	-23.6%
CCN1CCN(CCCNC(=O)c2ccc3c(c2)NC(=O)/C(=C\c2cccc(C)c2)S3)CC1	?	?	?	.	?	12.6µM*
COC(=O)c1ccc(NC(=O)c2cn(-c3ccccc3)nc2-c2ccncc2)cc1	i	29.7%	3.9%	5.4%	8.0%	7.08µM*
O=C(Oc1cccc2cccnc12)c1cccs1	i	1.58µM*	2.82µM*	-5.4%	?	-42.3%
Fc1cccc(/C=C2\CCCC3=C2NC(=S)NC3c2cccc(F)c2)c1 (configuration not stated)	i	2.82µM*	3.55µM*	.	8.91µM*	-12.4%
S=c1[nH]nc(Cc2n[nH]c(=S)n2-c2ccccc2)n1-c1ccccc1	i	22.9%	-14.2%	.	2.9%	-3.2%
Cc1[nH]n(C(N)=S)c(=O)c1N=Nc1cccc([N+](=O)[O-])c1C	i	.	.	.	?	20µM*
COc1ccc(-n2c(C(C)n3nc(C)c([N+](=O)[O-])c3C)n[nH]c2=S)cc1 (configuration not stated)	i	4.6%	-16.0%	-4.7%	-6.3%	-0.2%
SMILES	ATXN viability	RORg inh	Gal4-VP16 FLuc	ATXN2 expr inh	TGFb inhibitor	HepG2 viability
Nc1c(Cl)ncnc1N/N=C/c1ccc2ccccc2n1	10µM*	0.398µM*	1µM*	7.94µM*	4.47µM*	-19.7%
CCOc1ccc(CNC(=S)Nc2ccccc2)cc1Cl	i	5.62µM*	5.62µM*	-13.1%	?	-22.1%
CN1CCN(C2=C(NS(=O)(=O)c3ccccc3)C(=O)c3ccccc3C2=O)CC1	i	11.2µM*	12.6µM*	-27.2%	?	-46.6%
CCOc1ccc(C(=O)Nc2nnc(C3=COCCO3)o2)cc1	i	2.51µM*	1µM*	1.0%	2.6%	-18.5%
CCOC(=O)/C(=C/c1ccc(OC(F)F)cc1)C1=Nn2c(nnc2-c2ccc(Cl)cc2)SC1	7.94µM*	.	.	10µM*	?	3.16µM*
CCOC(=O)c1cccc(NS(=O)(=O)c2cc3c(cc2C)NC(=O)CO3)c1	i	.	.	14.1%	?	-32.0%
S=c1[nH]cc(-c2ccccc2)n1-c1ccccc1	i	3.55µM*	3.98µM*	-10.8%	-14.8%	4.8%
CC(C)Oc1ccc(C(=O)Nc2ccccc2N2CCOCC2)cc1	i	9.0%	-0.1%	.	2.4%	-3.4%
Nc1c(Cl)ncnc1N/N=C/c1ccccn1	12.6µM*	0.398µM*	0.891µM*	?	3.98µM*	-48.7%
O=C(N/N=C/c1cccs1)c1cccc(NC(=O)c2ccc(Cl)cc2)c1	.	10µM*	12.6µM*	.	.	.
CCOC(=O)c1[nH]c2ccccc2c1NC(=O)c1ccccc1OCC	?	.	.	?	-23.3%	-40.9%
CC(CC(C#N)(c1ccccc1)C(C)C)N(C)C (configuration not stated)	i	.	.	-6.5%	.	.
CCOC(=O)c1[nH]c(C)c(CCC(=O)NC(C)c2ccccc2)c1C (configuration not stated)	i	.	.	-5.1%	1.1%	5.6%
S=C(NCCc1ccc(Cl)cc1)NC1CCCCC1	?	3.55µM*	5.01µM*	27.0%	?	-52.9%
COC(=O)N1C(=O)[C@](c2ccccc2)(C2CCCCC2)N1C(=O)OC	?	-20.7%	?	-5.8%	-16.2%	-1.9%
Cc1ccc(/C=N/Nc2cc(C)nc(NCc3ccccc3)n2)cc1	i	20µM*	?	-30.4%	?	12.6µM*
Cc1cccc(OCCc2nnc(N)s2)c1C	i	15.3%	-4.4%	-7.9%	20µM*	-10.7%
O=C(Nc1cc(Cl)ccc1Cl)c1cc(S(=O)(=O)NCCc2ccccc2)ccc1F	i	.	.	-21.0%	?	-39.0%
